Reference: article PMC3218832

Columns and labels:
Assay in all cases: protein binding microarray; high values mean tight binding
Details in all cases: dsDNA, one strand shown
RELARELA (p65 homodimer) = RELARELA (p65 homodimer) (Homo sapiens, UniProt Q04206 1-307)
p50p50 homodimer = p50p50 homodimer (Homo sapiens, UniProt P19838 7-356)
p52p52 homodimer = target: T1, p52p52 homodimer (Homo sapiens, UniProt Q00653 4-332)
T1 sequence: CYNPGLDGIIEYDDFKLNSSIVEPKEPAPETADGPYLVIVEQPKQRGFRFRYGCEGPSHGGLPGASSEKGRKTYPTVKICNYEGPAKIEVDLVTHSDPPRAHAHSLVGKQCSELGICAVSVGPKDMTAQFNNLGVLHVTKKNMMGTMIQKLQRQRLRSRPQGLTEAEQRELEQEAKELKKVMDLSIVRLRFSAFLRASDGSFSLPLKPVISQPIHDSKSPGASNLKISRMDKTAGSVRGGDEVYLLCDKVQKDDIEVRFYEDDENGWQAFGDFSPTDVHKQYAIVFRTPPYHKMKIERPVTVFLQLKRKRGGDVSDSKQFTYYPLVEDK

[1] = target: RELA (p65) subunit of heterodimer;p50 subunit (Homo sapiens;Homo sapiens, UniProt Q04206;P19838 1-307;7-356)
[2] = target: RELA (p65) subunit of heterodimer;p52 subunit (Homo sapiens;Homo sapiens, UniProt Q04206;Q00653 1-307;4-332)
RELB subunit;p50 subunit = RELB subunit;p50 subunit (Homo sapiens;Homo sapiens, UniProt Q01201;P19838 120-401;7-356)
RELB subunit;p52 subunit = target: T2, RELB subunit;p52 subunit (Homo sapiens;Homo sapiens, UniProt Q01201;Q00653 120-401;4-332)
T2 sequence 1: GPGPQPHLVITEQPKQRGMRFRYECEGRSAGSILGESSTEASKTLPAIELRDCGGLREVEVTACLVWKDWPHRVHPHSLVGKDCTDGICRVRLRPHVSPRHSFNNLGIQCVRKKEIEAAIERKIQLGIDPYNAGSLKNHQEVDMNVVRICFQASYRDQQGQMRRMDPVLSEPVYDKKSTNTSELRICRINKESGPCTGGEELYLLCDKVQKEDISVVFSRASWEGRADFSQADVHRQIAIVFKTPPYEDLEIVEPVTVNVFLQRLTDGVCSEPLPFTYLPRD
T2 sequence 2: T1 sequence

[3] = target: C-Rel subunit;p50 subunit (Homo sapiens;Homo sapiens, UniProt Q04864;P19838 1-285;7-356)
[4] = target: T3, C-Rel subunit;p52 subunit (Homo sapiens;Homo sapiens, UniProt Q04864;Q00653 1-285;4-332)
T3 sequence 1: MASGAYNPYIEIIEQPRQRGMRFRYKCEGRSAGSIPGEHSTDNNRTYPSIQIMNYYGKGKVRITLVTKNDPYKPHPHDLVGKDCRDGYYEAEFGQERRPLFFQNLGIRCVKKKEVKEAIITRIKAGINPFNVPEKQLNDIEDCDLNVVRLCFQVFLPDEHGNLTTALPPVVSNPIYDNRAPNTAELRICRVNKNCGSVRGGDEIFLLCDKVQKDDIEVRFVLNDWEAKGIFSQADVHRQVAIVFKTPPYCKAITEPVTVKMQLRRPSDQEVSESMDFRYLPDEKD
T3 sequence 2: T1 sequence

Sequence of p50p50 homodimer (P19838 7-356): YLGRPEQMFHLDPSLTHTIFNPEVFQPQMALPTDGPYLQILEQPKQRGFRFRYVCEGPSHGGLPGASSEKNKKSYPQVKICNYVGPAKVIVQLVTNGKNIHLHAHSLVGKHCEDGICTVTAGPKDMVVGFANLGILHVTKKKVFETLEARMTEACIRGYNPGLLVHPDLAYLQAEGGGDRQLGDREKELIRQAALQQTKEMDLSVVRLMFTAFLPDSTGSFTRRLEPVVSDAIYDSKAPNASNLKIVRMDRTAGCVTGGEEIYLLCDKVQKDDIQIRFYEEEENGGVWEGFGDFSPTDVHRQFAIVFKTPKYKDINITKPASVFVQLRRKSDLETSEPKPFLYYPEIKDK
Sequence of RELA (p65) subunit of heterodimer;p50 subunit (Q04206 1-307, chain 1 of 2): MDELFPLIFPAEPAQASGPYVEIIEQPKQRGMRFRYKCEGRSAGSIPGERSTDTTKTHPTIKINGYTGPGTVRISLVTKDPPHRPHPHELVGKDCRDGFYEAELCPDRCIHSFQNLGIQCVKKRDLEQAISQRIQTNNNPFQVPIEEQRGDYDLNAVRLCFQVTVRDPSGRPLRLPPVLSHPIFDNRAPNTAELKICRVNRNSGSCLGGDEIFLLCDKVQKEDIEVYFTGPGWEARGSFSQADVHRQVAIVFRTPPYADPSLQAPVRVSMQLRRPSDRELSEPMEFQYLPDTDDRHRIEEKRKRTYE
Sequence of RELA (p65) subunit of heterodimer;p50 subunit (P19838 7-356, chain 2 of 2): as the sequence (P19838 7-356) above
Sequence of RELARELA (p65 homodimer) (Q04206 1-307): as the sequence (Q04206 1-307, chain 1 of 2) above

Row | Sequence | binding signal (RELARELA (p65 homodimer)) [z-score] | binding signal (p50p50 homodimer) [z-score] | binding signal (p52p52 homodimer) [z-score] | binding signal [1] [z-score] | binding signal [2] [z-score] | binding signal (RELB subunit;p50 subunit) [z-score] | binding signal (RELB subunit;p52 subunit) [z-score] | binding signal [3] [z-score] | binding signal [4] [z-score]
1 | GAGAAGATCCC | -0.164 | -0.0695 | -0.271 | -0.131 | -0.161 | -0.259 | -0.387 | -0.311 | -0.307
2 | GGAATGATCCC | -0.0862 | -0.737 | -0.387 | -0.382 | -0.396 | -0.763 | -0.764 | -0.432 | -0.264
3 | GGGGGTGCCCC | 1.45 | 0.814 | 3.15 | 2.21 | 2.88 | 2.52 | 2.27 | 1.67 | 2.5
4 | CGGAAAACCCC | 3.69 | 1.19 | 2.57 | 2.32 | 2.28 | 1.23 | 2.18 | 2.07 | 3.23
5 | CGAGAATCCCT | -0.154 | 0.393 | 0.327 | 0.25 | 0.284 | 0.305 | 0.573 | 0.277 | 0.32
6 | GGAGATATCCT | -0.481 | -1.23 | -0.703 | -0.874 | -0.798 | -1.04 | -0.872 | -1.35 | -0.82
7 | GAAATGACCCT | -0.43 | -0.328 | -0.304 | -0.247 | -0.11 | -0.287 | -0.38 | -0.632 | -0.223
8 | AAAAAGCCCCC | 1.22 | 1.3 | 2.26 | 1.98 | 2.06 | 2.17 | 2.06 | 1.43 | 2.22
9 | GGGTAGTTCCT | 0.746 | 0.495 | 0.541 | 0.394 | 0.345 | -0.0983 | 0.0547 | 0.249 | 0.583
10 | AAATTGCTCCT | -0.35 | -1.61 | -0.602 | -0.644 | -0.813 | -0.967 | -0.7 | -1.33 | -0.903
11 | CGGGACCCCCT | -0.322 | 1.2 | 0.855 | 1.01 | 0.923 | 1.13 | 1.36 | 0.895 | 0.632
12 | AAATGCTTCCC | 0.511 | -0.412 | -0.425 | -0.0858 | -0.314 | -0.27 | -0.535 | 0.16 | -0.384
13 | CGATATATCCC | 0.113 | -0.443 | -0.0767 | -0.33 | -0.28 | -0.357 | -0.154 | -0.427 | -0.465
14 | GAGGAGGCCCT | -1.17 | -1.07 | -0.602 | -1.02 | -0.973 | -0.68 | -0.644 | -1.36 | -0.766
15 | GAGTACACCCT | -0.136 | -0.892 | -0.573 | -0.83 | -0.569 | -0.614 | -0.527 | -0.745 | -0.376
